Results from PubChem BioAssay (EPA / NIEHS).
Inconclusive results are not listed. Activity calls are given as the source filed them. The calls were made as follows: active = hit-call score of the fitted dose curve at least 0.9, where 1 is the maximum; inconclusive = response in the unintended direction; inactive = score below 0.9.

Assay: TOX21_PR_BLA_Followup_Antagonist_viability: Viability Assessment in the Tox21 HEK293 Progesterone Receptor (PR) Antagonism Beta-lactamase Follow-Up Assay (AID 2283936);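 also: cells exposed to compound with R5020 agonist for 16 h; hits lower the luminescence signal meaning cytotoxicity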
In short: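 PR-UAS-bla HEK293T cells in medium with 2% charcoal-stripped FBS were treated with compounds plus R5020 for 16 hr at 37C. After the beta-lactamase read, CellTiter-Glo was added to the same wells and luminescence read after 30 min at room temperature.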

Row | Compound | outcome | AC50
1 | CCOC(=O)c1ccccc1C(=C1C=C(Br)C(=O)C(Br)=C1)c1cc(Br)c(O)c(Br)c1 | inactive | –
2 | CC(C)(c1cc(Br)c(OCCO)c(Br)c1)c1cc(Br)c(OCCO)c(Br)c1 | – | 54 µM (active)
3 | COc1ccc(C(Cl)=C(c2ccc(OC)cc2)c2ccc(OC)cc2)cc1 | inactive | –
4 | Cc1ccc(C(C)c2ccc(C)c(C)c2)cc1C | inactive | –
5 | Nc1ccc(-c2ccc(F)cc2)cc1 | inactive | –
6 | C[C@]12C=CC(=O)C=C1CC[C@@H]1[C@@H]2[C@@H](O)C[C@@]2(C)[C@H]1CC[C@]2(O)C(=O)CO | inactive | –
7 | CCC(=O)Oc1ccc(/C(CC)=C(\CC)c2ccc(OC(=O)CC)cc2)cc1 | inactive | –
8 | CC(=O)[C@H]1[C@H](C#N)C[C@H]2[C@@H]3CC=C4C[C@@H](O)CC[C@]4(C)[C@H]3CC[C@@]21C | inactive | –
9 | C[C@]12CCC(=O)C=C1CC[C@@H]1[C@@H]2C(=O)C[C@@]2(C)[C@H]1CC[C@]2(O)C(=O)CO | inactive | –
10 | C#CC1(O)CC[C@H]2[C@@H]3CCC4=CCCC[C@@H]4[C@H]3CC[C@@]21C (stereo not given in full) | inactive | –
